About 83,000 compounds went through this panel and 20% of them were active in at least one assay; those are over-represented in the sample as a whole.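 Cell lines were cultured in 96-well plates, exposed to a single compound concentration, and assessed for percent growth 48 hours later.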 Calls of active or inactive are those of the source. Rule for the calls: active = growth percent below 10; inactive = the rest.

The test system of this assay is HCC-2998 colon. Briefly: NCI-60 one-dose screen, 48 h (100 = growth as untreated, 0 = no growth, -100 = all killed). The following applies: 10 µM unless noted.
As to `COc1c(F)ccc(C(=O)Nc2ccc3nc(NC(=O)C4CCCN(S(=O)(=O)C5CC5)C4)sc3c2)c1F` (stereo not drawn), the growth is 59.8% (inactive).

For `CCOC(=O)C1=C(N)N(c2ccccc2)C2=C(C(=O)CC(C)(C)C2)C1c1ccc(N2CCOCC2)cc1` (stereo not drawn), the growth was 108% (inactive).

For `OCC1(CCCc2ccccc2)CCCN(c2nccc3ccccc23)C1` (stereo not drawn), the growth is 60.3% (inactive).

With `COc1ccc(/C=N/NC(=O)Cn2nc(Cc3ccc(OC)cc3)c3onc(C)c3c2=O)cc1`, the growth is 6.89% (active).

With `O=[N+]([O-])c1ccc(/C=C/c2nc3ccccc3n3c(=S)[nH]nc23)cc1`, the growth was 93.4% (inactive).

In the case of `COC(=O)/C=C/c1cccc2c1C(=O)NC(C)(c1cc3ccccc3oc1=O)N2` (stereo not drawn), the growth is 74.4% (inactive).

On to `CCN(CC)c1ccc(/C=N/Nc2nc(-c3ccc(Br)cc3)cs2)c(O)c1`, for which the growth is 100% (inactive).

Take `O=C(c1ccccc1)C(c1c[nH]c2ccccc12)c1c[nH]c2ccccc12`: the growth was 83.8% (inactive).

Regarding `CC1(C)CC[C@]2(C(=O)Nc3ccc(Br)cc3)CC[C@]3(C)C(=CCC4[C@@]5(C)C[C@@H](O)[C@H](O)[C@@](C)(CO)C5CC[C@]43C)C2C1` (stereo partly drawn), the growth was -33.4% (active).

In the case of `CC(/C=C1\SC(=S)N(CCCC(=O)NC(CC(C)C)C(=O)O)C1=O)=C\c1ccccc1` (stereo not drawn), the growth was 108% (inactive).

For `Cn1cc(-c2cc(N)n3nc(-c4cn(C)c5ccccc45)cc3n2)c2cc(Br)ccc21`, the growth is -70.2% (active).

As for `Cc1ccc(NCC(=O)Cn2cc(COc3ccc(C=Nc4cnc5ccccc5c4)cc3)nn2)cc1`, the growth is 101% (inactive).

Regarding `Cc1ccc([C@H]2C(C(=O)c3ccc(Cl)cc3)C3(N[C@@H]2c2ccccc2)C(=O)Nc2ccc(Cl)cc23)cc1` (stereo partly drawn), the growth was 18.8% (inactive).

Take `Cc1cc2nc3c4ccccc4n(CCNCCN(C)C)c3nc2cc1C`: the growth was -56.7% (active).

On to `Cc1ccccc1[C@H]1C(C(=O)c2ccc(Cl)cc2)C2(N[C@@H]1c1ccccc1)C(=O)Nc1ccc(Br)cc12` (stereo partly drawn), for which the growth was -22.1% (active).

With `CC(C)c1sc(NC(=O)c2cc(NC(=O)c3cc(NC(=O)c4cscn4)cn3C)cn2C)nc1C(=O)NCCCN(C)C`, the growth is -74.9% (active).

Turning to `CC(=O)OC[C@@]1(C)C2CC[C@]3(C)C(CC=C4C5CC(C)(C)CC[C@]5(C(=O)Nc5ccc(C)cc5)CC[C@]43C)[C@@]2(C)C[C@@H](OC(C)=O)[C@@H]1OC(C)=O` (stereo partly drawn), the growth was 44.8% (inactive).

Turning to `O=C1CC(Sc2n[nH]c(-c3ccncc3)n2)C(=O)N1c1ccc(Br)cc1` (stereo not drawn), the growth is 110% (inactive).

As for `COc1cc2c3c(n(CCCN4CCC[C@@H]4CO)c(=O)c2cc1OC)-c1cc2c(cc1C3=O)OCO2`, the growth was -99.4% (active).

On to `C=C1CCC2C3(C)COC(c4ccc(F)cc4)OC3CCC2(C)C1C/C=C1/C(=O)OCC1O` (stereo not drawn), for which the growth is -69.7% (active).

Consider `Cc1sc(C(NC(=O)OCCn2c([N+](=O)[O-])cnc2C)C(F)(F)Cl)nc1-c1ccc(OC(F)(F)F)cc1` (stereo not drawn), for which the growth was -96.6% (active).

With `CC1[C@H]2[C@H](C[C@H]3[C@@H]4CC=C5c6sc(Nc7ccccc7F)nc6CC[C@]5(C)[C@H]4CC[C@@]32C)O[C@]12CC[C@@H](C)CO2` (stereo partly drawn), the growth is -82.1% (active).

With `O=C(c1ccccc1)c1ccc2nc(-c3cccc(Cl)c3)[nH]c2c1`, the growth was 110% (inactive).

As to `OCNc1ccc(-n2cnc3cc(-c4ccc(O)cc4)ccc32)cc1C(F)(F)F`, the growth was 43.4% (inactive).

In the case of `CCOC(=O)C(N=Nc1ccc(S(=O)(=O)N=C(N)N)cc1)C(C)=O` (stereo not drawn), the growth was 120% (inactive).

As for `CCOC(=O)/C=C/c1cccc2c1C(=O)NC(C)(c1cc3cc(Cl)ccc3oc1=O)N2` (stereo not drawn), the growth was 38.7% (inactive).

With `C#CCOc1cc(N(CC)CC)ccc1C(C(=O)NC(C)(C)C)N(C(=O)C1CCc2cc(F)ccc2O1)c1ccc(Br)cc1` (stereo not drawn), the growth is 100% (inactive).

In the case of `CCCCCCCCc1ccc(C(=O)Nc2ccc(C)cc2C(=O)O)cc1C`, the growth is 106% (inactive).

As to `C#CCOc1cc(N(CC)CC)ccc1C(C(=O)NC(C)(C)C)N(C(=O)C1CCc2cc(F)ccc2O1)c1ccc(F)c(Cl)c1` (stereo not drawn), the growth is 92% (inactive).

Take `CCOC(=O)C1=C(N)N(c2ccccc2)C2=C(C(=O)CC(C)(C)C2)C1c1ccc([N+](=O)[O-])cc1` (stereo not drawn): the growth was 100% (inactive).

`C=C1CC[C@@H]2[C@]3(C)COC(c4ccccc4)O[C@@H]3CC[C@@]2(C)[C@@H]1C/C=C1/C(=O)OCC1OC(C)=O` (stereo partly drawn): the growth was -76.2% (active).

On to `C#C[C@]1(O)CC[C@H]2[C@@H]3CC=C4c5sc(-c6ccc([N+](=O)[O-])cc6)nc5CC[C@]4(C)[C@H]3CC[C@@]21C`, for which the growth is -49.2% (active).

Take `CN1CCN(/C(=N\c2sc(-c3ccccc3)nc2-c2ccccc2)c2ccccc2)CC1`: the growth was 77.5% (inactive).

In the case of `N=C1N=C(SCc2nc3ccccc3[nH]2)NC(=O)/C1=C/c1ccc(Cl)cc1`, the growth is 109% (inactive).

Consider `C/C(=N\N=C1/C(=O)Nc2ccc(Cl)cc21)c1ccc2c(c1)Nc1ccccc1S2`, for which the growth is -48.2% (active).

For `Cc1cccc(NC(=O)CN2CCN(c3ncnc4c3cnn4-c3ccccc3)CC2)c1`, the growth was 107% (inactive).

`CN(C)CCOc1ccc(C(=O)C2[C@H](c3ccc(Cl)cc3)[C@@H](c3ccccc3)NC23C(=O)Nc2ccccc23)cc1` (stereo partly drawn): the growth is -59.9% (active).

`COc1ccc2[nH]cc(-c3nnc(N)nc3-c3cn(C)c4ncc(Br)cc34)c2c1`: the growth is 80.2% (inactive).

The record behind these values is PubChem BioAssay (NCI).
